Sampled rows, rich in hits. Any-hit rate of the full collection: about 0.84%.
SRC1 inh = inhibits human SRC1 coactivator. Q15788. HEK293 GAL4-SRC1 luciferase reporter, luminescence. inhibition, % at 3.6 µM. actives 0.12% (n = 360,000). AID 588354;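 active = inhibition above the campaign mean plus 3 SD, with each screening campaign given its own cutoff, cut at about 60% in these data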
NR5A2 inv ag = inverse agonists of human LRH-1 (NR5A2); actives 0.13% (n = 360,000); inhibition, % at 3.6 µM; HEK293T StAR-luciferase reporter, LRH-1 transfected, 24 h; AID 602396; O00482;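 active = inhibition above the mean inhibition of all tested compounds plus 3 SD, cut at about 73% in these data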
NCOA3 inh = inhibitors of human steroid receptor coactivator 3 (SRC3); Q9Y6Q9; HEK293 GAL4-SRC3 luciferase reporter, luminescence; inhibition, % at 3.6 µM; actives 0.17% (n = 360,000); AID 588352;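 active = inhibition above a per-campaign cutoff, the mean of all compounds plus 3 SD, cut at about 60% in these data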;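 also: higher means less SRC3-driven luciferase light from the GAL4 reporter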
SRC2 inh = inhibits human steroid receptor coactivator 2. HEK293 GAL4-SRC2 luciferase reporter, luminescence. inhibition, % at 9 µM. actives 0.17% (n = 370,000). AID 651957;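 active = inhibition above the mean inhibition of all tested compounds plus 3 SD, set per campaign, cut at about 52% in these data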
COUP-TFII inh = blocks human COUP-TFII nuclear receptor. P24468. HEK293T NGFI-A luciferase reporter, luminescence. inhibition, % at 8.6 µM. actives 0.7% (n = 370,000). AID 686940;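 active = inhibition above a per-plate cutoff, mean inhibition of test wells between control levels plus 3 SD, cut at about 38% in these data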;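 also: cells cotransfected with COUP-TFII expression vector driving the NGFI-A reporter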
Target sequence (P24468 whole entry, looked up): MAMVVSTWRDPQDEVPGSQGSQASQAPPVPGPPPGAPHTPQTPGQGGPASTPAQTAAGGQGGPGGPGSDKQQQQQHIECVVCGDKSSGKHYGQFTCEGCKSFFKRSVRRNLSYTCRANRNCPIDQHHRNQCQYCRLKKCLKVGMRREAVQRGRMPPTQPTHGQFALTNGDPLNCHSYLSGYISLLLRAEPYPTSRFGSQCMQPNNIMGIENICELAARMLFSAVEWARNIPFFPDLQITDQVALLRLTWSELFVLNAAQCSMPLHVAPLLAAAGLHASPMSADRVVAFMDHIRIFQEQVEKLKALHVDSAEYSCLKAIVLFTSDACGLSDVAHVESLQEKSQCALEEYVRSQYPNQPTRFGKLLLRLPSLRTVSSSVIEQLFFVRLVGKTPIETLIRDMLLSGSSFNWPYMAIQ
VP16 Luc counter = VP16 inhibition counter-screen for COUP-TFII; shares compounds with COUP-TFII inh; HEK293 Gal4-VP16 luciferase reporter, luminescence; inhibition, % at 8.5 µM; actives 25% (n = 2,500); in the data active = inhibition above about 13%
COUP-TFII conf = confirmation of human COUP-TFII (NR2F2) inhibitors; shares compounds with COUP-TFII inh; HEK293 NGFI-A luciferase reporter, luminescence; inhibition, % at 8.5 µM; actives 45% (n = 2,500); AID 687008;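 active = mean inhibition over three repeats above a set limit taken from the earlier primary screen, cut at about 38% in these data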
Each line names hits and unclear results; the compound was inactive in the other large screens (follow-up assays come after a bar, where shown).

c1ccc(-c2ccc(-c3nc(-c4ccccn4)no3)cc2)cc1	NCOA3 inh 66.4, SRC2 inh 66.8, COUP-TFII inh 63.5 | VP16 Luc counter 70.9 | COUP-TFII conf 87.8
Cc1cccc(OCCC(=O)Nc2ccc(C)c(S(=O)(=O)N3CCOCC3)c2)c1	none
Cc1cc(C)c(S(=O)(=O)NCCc2ccncc2)c(C)c1	none
CC(C)(C)c1ccc(S(=O)(=O)N2CCCC(C(=O)N3CCN(Cc4ccccc4)CC3)C2)cc1 (centres undefined)	COUP-TFII inh 45 (no result: SRC1 inh, NR5A2 inv ag, NCOA3 inh) | VP16 Luc counter inactive | COUP-TFII conf inactive
CCOC(=O)N1CCN(C(=O)C[C@H]2C[C@@]3(C(=O)OC)C(=C[C@H](C(C)(C)C)O[C@@H]3C)N(CCc3ccc(OC)c(OC)c3)C2=O)CC1	none (no result: SRC1 inh, NR5A2 inv ag, NCOA3 inh)
COC(=O)c1ccc(Oc2ccc(S(=O)(=O)N3CCCCC3)cc2N)cc1	COUP-TFII inh 39 | VP16 Luc counter inactive | COUP-TFII conf inactive
CCOc1ccc(/C=C2\SC(=S)N(CCCC(=O)NCCCN3CCOCC3)C2=O)cc1	SRC2 inh 83.5, COUP-TFII inh 68.6 | VP16 Luc counter 26.6 | COUP-TFII conf inactive
CC(C)OCCCNc1ncnc2c1[nH]c1ccccc12	COUP-TFII inh 65.9 | VP16 Luc counter inactive | COUP-TFII conf inactive
NS(=O)(=O)c1ccc(NC(=O)COc2ccc(C(=O)c3ccc(F)cc3)cc2)cc1	COUP-TFII inh 38 | VP16 Luc counter inactive | COUP-TFII conf inactive
CCOC(=O)CC[C@H]1CC[C@]2(CCCN(C3CCCCC3)C2)O1	none (no result: SRC1 inh, NR5A2 inv ag, NCOA3 inh)
c1ccc(CNc2ncnc3sccc23)cc1	none
Cc1cccc(NC(=O)CSc2nnc(-c3cccnc3)n2Cc2ccco2)c1C	none (no result: SRC1 inh, NR5A2 inv ag, NCOA3 inh)
CC1=CC(=O)C(C2CCCCC2)=C/C1=N\OS(=O)(=O)c1ccccc1	COUP-TFII inh 48 (no result: SRC1 inh, NR5A2 inv ag, NCOA3 inh, SRC2 inh) | VP16 Luc counter inactive | COUP-TFII conf inactive
Cc1nnsc1NC(=O)OCc1ccc(C(C)(C)C)cc1	COUP-TFII inh 56 | VP16 Luc counter inactive | COUP-TFII conf 38
C=CCOc1ccc(CN(C)C(=O)CNC(=O)c2ccc(-c3ccccc3)cc2)cc1	COUP-TFII inh 47 | VP16 Luc counter inactive | COUP-TFII conf inactive
COc1ccc([C@@]23Oc4cc(OC)cc(OC)c4[C@]2(O)[C@H](O)[C@H](C(=O)N(C)C)[C@H]3c2ccccc2)cc1	SRC1 inh 90.3, NR5A2 inv ag 99.5, NCOA3 inh 89.5, SRC2 inh 71.9, COUP-TFII inh 87.1 | VP16 Luc counter 20.3 | COUP-TFII conf 73.9
COc1cccc(Cn2c(NCc3ccco3)nc3c2c(=O)n(C)c(=O)n3C)c1	COUP-TFII inh 49 (no result: SRC1 inh, NR5A2 inv ag, NCOA3 inh) | VP16 Luc counter inactive | COUP-TFII conf inactive
CCN(C(C)=O)c1cnc(C=NNC(N)=S)c2ccccc12	none
CCCCCCCCN1C(=O)[C@@H](CC(=O)NCCCOC)C[C@@]2(C(=O)OC)C1=C[C@H](COCc1ccccc1)O[C@@H]2C	none (no result: SRC1 inh, NR5A2 inv ag, NCOA3 inh)
CC(Oc1ccc(Cl)cc1Cl)c1nc(-c2ccc(NC(=O)c3ccncc3)cc2)no1 (centres undefined)	COUP-TFII inh 80.2 | VP16 Luc counter inactive | COUP-TFII conf inactive
CC[C@@H]1CCC[C@@H](O)[C@@H](C)C(=O)O[C@H](C)[C@@H](C)C/C=C(C)/C(OC)=C\C(=O)N(C)C([C@@H](C)CC)C(=O)N(C)[C@@H](C(C)C)C(=O)N(C)[C@@H](COC)C(=O)N2CCC[C@H]2C(=O)N(C)[C@@H](C(C)C)C(=O)N2CCC[C@H]2C(=O)O1 (some centres undefined)	SRC1 inh 78, NR5A2 inv ag 98, NCOA3 inh 84, COUP-TFII inh 83 | VP16 Luc counter 14 | COUP-TFII conf 82
O=C1CSc2ccc(C(=O)N3CCCC(C(=O)N4CCCCC4)C3)cc2N1 (centres undefined)	none (no result: SRC1 inh, NR5A2 inv ag, NCOA3 inh)
Cc1noc(C)c1COC(=O)c1cccc(S(=O)(=O)N2CCCCCC2)c1	COUP-TFII inh 60 | VP16 Luc counter inactive | COUP-TFII conf inactive
CCOC(=O)c1c(C)nc2ccc(Cl)cc2c1-c1ccccc1	none
Cc1c(C(=O)Nc2ccncc2)sc2nc(-c3ccc(F)cc3)cn12	none
COc1ccc(CNC(=O)c2cccc3c(-c4cccc(C(N)=O)c4)coc23)cc1OC	COUP-TFII inh 86 | VP16 Luc counter inactive | COUP-TFII conf 73
C1=C(CCNc2ncnc3c2[nH]c2ccccc23)CCCC1	COUP-TFII inh 67.0 | VP16 Luc counter inactive | COUP-TFII conf 47.9
Cc1ccc(OCC(=O)c2cc(C)n(Cc3cccs3)c2C)c([N+](=O)[O-])n1	SRC2 inh 66, COUP-TFII inh 61 | VP16 Luc counter inactive | COUP-TFII conf inactive
O=S(=O)(c1cc(F)ccc1F)N1CCN(c2ncnc3ccccc23)CC1	COUP-TFII inh 51 | VP16 Luc counter 19 | COUP-TFII conf 53
COc1ccc(CCNc2nc(C)nc3c2oc2ccccc23)cc1OC	COUP-TFII inh 40.4 | VP16 Luc counter inactive | COUP-TFII conf inactive
CC[C@H](C)[C@@H]1NC(=O)[C@@H](CC(C)C)NC(=O)[C@H](C(C)C)NC(=O)[C@H]2CSSC[C@H](NC1=O)C(=O)N2	SRC1 inh 96, NR5A2 inv ag 103, NCOA3 inh 95, SRC2 inh 94, COUP-TFII inh 106 | VP16 Luc counter 96 | COUP-TFII conf 112
O=C(NC1CCCCC1)c1ccc(S(=O)(=O)NCc2ccco2)cc1	none
O=c1[nH]c(=O)n(C2CC(O)C(CO)O2)cc1I (centres undefined)	none
CC1CCN(c2ccc(-c3cccs3)nn2)CC1	SRC2 inh 62, COUP-TFII inh 45 | VP16 Luc counter 20 | COUP-TFII conf 42
Cc1ccc(C)c(OCc2cc(C(=O)NC3CCN(Cc4ccccc4)CC3)no2)c1	COUP-TFII inh 48.0 | VP16 Luc counter inactive | COUP-TFII conf inactive
O=[N+]([O-])c1ccc(N=Nc2c(Cl)cc(O)cc2Cl)cc1	COUP-TFII inh 64.3 | VP16 Luc counter inactive | COUP-TFII conf 48.8
Cc1ccc(CNC(=O)c2cc3c(C)nc4ccccc4c3o2)cc1	COUP-TFII inh 47.8 | VP16 Luc counter inactive | COUP-TFII conf inactive
CN(c1ccccc1)S(=O)(=O)c1ccc(Cl)nc1	none
Cc1cc(C)c(S(=O)(=O)NCc2ccncc2)c(C)c1	COUP-TFII inh 60 | VP16 Luc counter inactive | COUP-TFII conf 54
CC(C)(C)OC(=O)N1CCC2CCN(CCc3ccccc3)CC21 (centres undefined)	none (no result: SRC1 inh, NR5A2 inv ag, NCOA3 inh)
O=C(N/N=C/c1c(O)ccc2ccccc12)c1ccc(Br)o1	none
Cc1ccc(S(=O)(=O)N2CCc3ccccc3C2)cc1	none
CC(C)(C)c1ccc(S(=O)(=O)N2CCC(C(=O)NCCC3=CCCCC3)CC2)cc1	none (no result: SRC1 inh, NR5A2 inv ag, NCOA3 inh)
COc1ccc(O)c(/C=N/NC(=O)c2ccc(CSc3nc(C)cc(C)n3)cc2)c1	none
CCC(C)c1ccc(NC(=O)CSc2nnc(-c3cccc(C)c3)n2C)cc1 (centres undefined)	none (no result: SRC1 inh, NR5A2 inv ag, NCOA3 inh)
COC(=O)[C@]12C[C@H](CC(=O)NCCCN3CCCC3=O)C(=O)N(Cc3cccc4ccccc34)C1=C[C@H](C(C)C)O[C@@H]2C1CC1	none (no result: SRC1 inh, NR5A2 inv ag, NCOA3 inh)
COc1cccc(C(=O)NCC2(c3ccccc3)CCCC2)c1OC	COUP-TFII inh 44.9 | VP16 Luc counter inactive | COUP-TFII conf inactive
